Data from PubChem BioAssay (NCATS).
Inconclusive results are not listed. Activity calls are given as the source filed them. Unless noted, calls follow the shape of the dose curve; as a rule, active = well fitted curve in the direction sought with a large enough effect; inconclusive = small, poorly fitted or top-dose-only effect, or another doubt; inactive = no such curve, though single readings can be large; an effect the other way counts as inactive or inconclusive.

What was measured:
[1] = Cell Viability - BJ (AID 421; calls by dose curve;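 also: potency is read from the fitted curve at half-maximal effect; cells exposed to compound for 40 hours at 37 °C before readout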); settings: BJ fibroblast viability, qHTS
In short: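 Normal human BJ foreskin fibroblasts, 1500/well in complete medium, treated 40 hr at 37 °C. Cellular ATP by CellTiter-Glo luminescence; normalized to DMSO and 100 uM tamoxifen, AC50 from Hill fit.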

[2] = Cell Viability - Jurkat (AID 426;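 active = dose-dependent loss of cell ATP signal giving a full or clear fitted curve, ranked by lower potency value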; also: potency is read from the fitted curve at half-maximal effect); settings: qHTS
In short: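 Cytotoxicity taken as drop in cellular ATP (CellTiter-Glo luminescence, 20 min room temperature) after 40 hr, 37C treatment of 5000 Jurkat Clone E6-1 cells per well; concentration-response fitted with Hill equation for AC50.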

[3] = Cell Viability - Hek293 (AID 427;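 active = compounds whose dose-response curve shows a full or clear partial loss of cell viability, called from curve shape rather than a numeric limit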;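 also: potency is read from the fitted curve at half-maximal effect; cells exposed to compound for 40 hours at 37 °C before reading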); settings: qHTS
In short: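 HEK293 cells in complete medium were exposed to compound for 40 hr at 37 °C, then cellular ATP was read by CellTiter-Glo luminescence. Data were normalized to DMSO (basal) and 100 uM tamoxifen (100% inhibition), and AC50 came from Hill fits.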

[4] = Cell Viability - HepG2 (AID 433; calls by dose curve;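 also: potency is read from the fitted curve at half-maximal effect; potency for ATP loss meaning cytotoxicity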); settings: qHTS
In short: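 Cytotoxicity is scored as loss of intracellular ATP in HepG2 cells exposed to compounds for 40 h. Concentration-response curves, normalized to DMSO and 100 uM tamoxifen, give AC50 values.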

[5] = Cell Viability - MRC5 (AID 434; calls by dose curve;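 also: potency is read from the fitted curve at half-maximal effect; potency reflects cytotoxicity seen as loss of intracellular ATP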); settings: MRC5 lung fibroblast viability, qHTS
In short: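 AC50 values come from Hill-equation fits of intracellular ATP loss, measured by CellTiter-Glo luminescence. Normal lung fibroblasts (MRC5) had 40 hr compound treatment at 37 C, normalized between DMSO and 100 uM tamoxifen.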

[6] = Cell Viability - SK-N-SH (AID 435; calls by dose curve; also: potency is read from the fitted curve at half-maximal effect); settings: SK-N-SH neuroblastoma cell viability qHTS
In short: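 Cells seeded at 1500 per well and incubated 5 hr at 37 °C. Compound added, then 40 hr at 37 °C. CellTiter-Glo added, 20 min at room temperature, luminescence read.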

[7] = molecular target: Mitogen-activated protein kinase 10 (Mus musculus) (UniProt Q61831); experiment: JNK3 AlphaScreen Assay (AID 530; active = well fitted curve in either direction with a large enough effect, not every such curve was filed as active;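 also: kinase came from lysate of stimulated human HepG2 cells; signal reports phosphorylation of biotinylated GST-cJun 1-79 at Ser73 with 10 µM ATP; % is scaled to controls: 0 for no effect and ±100 for the full control effect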); settings: JNK3 lysate, c-Jun phosphorylation; series mostly up to 57.1 µM
In short: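 qHTS titrations with 15 min compound pre-incubation before adding ATP (10 uM final). Read-out: AlphaScreen of Ser73-phosphorylated biotin-GST-cJun using HepG2 lysate JNK3 activated by IL-1β and TNFα.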

[8] = Cell Viability - N2a (AID 540); settings: N2a mouse neuroblastoma cell viability; activity change, negative = cytotoxicity: at 92.2 µM (top of the series);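 also: plate controls were DMSO alone for no effect and tamoxifen control for full effect; nearly all actives have a fitted effect of over 45% in size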
In short: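 CellTiter-Glo ATP luminescence, read 20 min after reagent at room temperature, reported viability following 40 h compound treatment at 37 °C. N2a mouse neuroblastoma cells seeded 1500/well; Hill equation gave AC50.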

[9] = Cell Viability - NIH 3T3 (AID 541); settings: NIH 3T3 cell viability, qHTS; activity change, negative = cytotoxicity: at 92.2 µM (top of the series);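 also: plate controls were DMSO alone for no effect and tamoxifen positive control for full effect; nearly all actives have a fitted effect of over 25% in size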
In short: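 Intracellular ATP (CellTiter-Glo luminescence, 20 min at room temperature) measured after 40 hr compound exposure at 37 °C of 1000 NIH 3T3 mouse fibroblasts/well in complete medium; AC50 derived by Hill-equation modelling of qHTS concentration-response curves.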

[10] = Cell Viability - HUV-EC-C (AID 542); settings: HUV-EC-C endothelial cell viability, qHTS; series mostly up to 92.2 µM; also: % is scaled to controls: 0 for no effect and ±100 for the full control effect; nearly all actives have a fitted effect of over 35% in size
In short: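 CellTiter-Glo luminescence measured ATP loss in HUV-EC-C cells (1000/well) after 40 hr compound exposure at 37 °C, in complete culture medium. Concentration-response data were Hill-fitted to give AC50.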

[11] = Cell Viability - H-4-II-E (AID 543); settings: H-4-II-E rat hepatoma viability; series mostly up to 92.2 µM; also: % is scaled to controls: 0 for no effect and ±100 for the full control effect; nearly all actives have a fitted effect of over 35% in size
In short: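 CellTiter-Glo luminescence (intracellular ATP) measured after 40 h compound exposure at 37 °C in H-4-II-E rat hepatoma cells seeded at 1500/well. Values are AC50s fitted with the standard Hill equation.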

[12] = Cell Viability - SH-SY5Y (AID 544); settings: SH-SY5Y neuroblastoma cell viability; viability change, negative = cytotoxic: at 92.2 µM (top of the series); also: nearly all actives have a fitted effect of over 55% in size
In short: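 Cytotoxicity measured via ATP-dependent luciferase luminescence (CellTiter-Glo) following 40 h, 37 °C exposure of 1500 SH-SY5Y cells per well. Concentration-response data were fitted with the standard Hill equation to give AC50.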

[13] = Cell Viability - Renal Proximal Tubule (AID 545); settings: renal proximal tubule cells viability, primary cells of rat origin; series mostly up to 91.7 µM; also: nearly all actives have a fitted effect of over 40% in size
In short: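 Cytotoxicity is scored as a concentration-dependent drop in cellular ATP in primary rat renal proximal tubule cells exposed for 40 hr. AC50 derives from Hill modelling.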

[14] = Cell Viability - Mesenchymal (AID 546); settings: mesenchymal cells viability, qHTS; series mostly up to 91.7 µM;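 also: cells exposed to compound for 40 hours before reading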
In short: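 CellTiter-Glo luminescence (intracellular ATP, 20 min room temperature) after 40 hr compound exposure at 37 °C of 1000 glomerulus-derived human kidney mesenchymal cells/well; AC50 values obtained by fitting qHTS concentration-response data to the Hill equation.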

[15] = Cellular Toxicity (caspase-3) HepG2 (AID 654); settings: HepG2 caspase-3 activation, luminescence; series mostly up to 92.2 µM;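 also: cells exposed to compound for 16 hours before reading; 0% = DMSO alone and 100% = caspase signal from 100 µM tamoxifen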
In short: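 Caspase 3/7 activation is measured as a luminescence increase (aminoluciferin substrate) after 16 h compound exposure of human hepatocarcinoma HepG2 cells. AC50 values are Hill fits, scaled between DMSO baseline and 100 uM tamoxifen stimulation.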

[16] = Cellular Toxicity (caspase-3) Jurkat (AID 655); settings: Jurkat caspase-3 activation, luminescence; caspase-3 activation: at 92.2 µM (top of the series), DMSO = 0%, tamoxifen = 100%;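 also: cells exposed to compound for 16 h at 37 °C before reading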
In short: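 Caspase 3/7 activation is scored as increased luminescence in Jurkat cells cultured with compound for 16 hours in complete medium. AC50 values come from Hill fits of qHTS concentration-response data normalized to DMSO and 100 uM tamoxifen controls.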

[17] = Cellular Toxicity (caspase-3) HUV-EC-C (AID 656); settings: HUV-EC-C cells, caspase-3 activation (apoptosis), vehicle = 0, 100 µM tamoxifen = 100%; series mostly up to 92.2 µM
In short: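 Read-out: luminescence proportional to caspase 3/7 activity, measured 20 min after adding Caspase-Glo 3/7 reagent. Cells (HUV-EC-C) had received compound for 16 hr at 37°C. Increases relative to DMSO and 100 uM tamoxifen gave concentration-response AC50 values.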

[18] = Cellular Toxicity (caspase-3) SHSY5Y (AID 657); settings: SH-SY5Y caspase-3 activation, DMSO zero, 10 µM staurosporine = 100%; series mostly up to 91.7 µM;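 also: cells exposed to compound for 16 hours at 37 °C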
In short: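 Cells plated and incubated 5 h at 37 °C, dosed over a concentration range, incubated 16 h, then given Caspase-Glo 3/7 reagent for 1 h at room temperature before luminescence reading. Staurosporine (10 uM) defined full stimulation.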

[19] = Cellular Toxicity (caspase-3) BJ (AID 658); settings: BJ fibroblasts, luminescence, normalized: DMSO 0%, staurosporine 100%; series mostly up to 91.7 µM
In short: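 Caspase-Glo 3/7 luminescence, read 1 hr after reagent at room temperature, in normal BJ fibroblasts exposed 16 hours at 37 °C. AC50 values from Hill-equation concentration-response, scaled between DMSO basal and 10 uM staurosporine as 100%.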

[20] = Cellular Toxicity (caspase-3) MRC-5 (AID 659); settings: MRC-5 cells, luminescence, normalized: DMSO 0%, 10 µM staurosporine 100%; series mostly up to 91.7 µM
In short: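 Luminescent Caspase-Glo 3/7 read-out (1 h, room temperature) after a 16 h, 37 °C compound exposure of MRC-5 lung fibroblasts at 1500 cells/well. Concentration-response AC50 from Hill equation; 0% DMSO, 100% 10 uM staurosporine.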

C=C(C)C(=O)OCC(C)O (configuration not stated)
inactive: Potency [1] > 92 µM | Potency [2] > 92 µM | Potency [3] > 92 µM | Potency [4] > 92 µM | Potency [5] > 92 µM | Potency [6] > 92 µM | outcome [7] | activity change, negative = cytotoxicity [8] 6.96% | Potency [9] | Potency [10] | Potency [11] | Potency [12] | Potency [13] | Potency [14] | Potency [15] | caspase-3 activation [16] 1.29% | outcome [17] | outcome [18] | outcome [19] | outcome [20]

C=C(C)C(N)=O
inactive: Potency [1] > 92 µM | Potency [2] > 92 µM | Potency [3] > 92 µM | Potency [4] > 92 µM | Potency [5] > 92 µM | Potency [6] > 92 µM | outcome [7] | activity change, negative = cytotoxicity [8] -7.09% | Potency [9] | Potency [10] | Potency [11] | Potency [12] | Potency [13] | Potency [14] | Potency [15] | caspase-3 activation [16] -0.182% | outcome [17] | outcome [18] | outcome [19] | outcome [20]

CCCCCCCCC
inactive: Potency [1] > 92 µM | Potency [2] > 92 µM | Potency [3] > 92 µM | Potency [4] > 92 µM | Potency [5] > 92 µM | Potency [6] > 92 µM | outcome [7] | activity change, negative = cytotoxicity [8] -3.11% | Potency [9] | Potency [10] | Potency [11] | Potency [12] | Potency [13] | Potency [14] | Potency [15] | caspase-3 activation [16] 0.991% | outcome [17] | outcome [18] | outcome [19] | outcome [20]

O=[N+]([O-])c1ccc(NCCO)c(OCCO)c1
inactive: Potency [1] > 92 µM | Potency [2] > 92 µM | Potency [3] > 92 µM | Potency [4] > 92 µM | Potency [5] > 92 µM | Potency [6] > 92 µM | outcome [7] | activity change, negative = cytotoxicity [8] -0.601% | Potency [9] | Potency [10] | Potency [11] | Potency [12] | Potency [13] | Potency [14] | Potency [15] | caspase-3 activation [16] 3.12% | outcome [17] | outcome [18] | outcome [19] | outcome [20]

Nc1c(Cl)cc(Cl)cc1Cl
inactive: Potency [1] > 92 µM | Potency [2] > 92 µM | Potency [3] > 92 µM | Potency [4] > 92 µM | Potency [5] > 92 µM | Potency [6] > 92 µM | outcome [7] | activity change, negative = cytotoxicity [8] -11.7% | Potency [9] | Potency [10] | Potency [11] | Potency [12] | Potency [13] | Potency [14] | Potency [15] | caspase-3 activation [16] 1.83% | outcome [17] | outcome [18] | outcome [19] | outcome [20]

O=C(O)CCSSCCC(=O)O
inactive: Potency [1] > 92 µM | Potency [2] > 92 µM | Potency [3] > 92 µM | Potency [4] > 92 µM | Potency [5] > 92 µM | Potency [6] > 92 µM | outcome [7] | activity change, negative = cytotoxicity [8] 1.39% | Potency [9] | Potency [10] | Potency [11] | Potency [12] | Potency [13] | Potency [14] | Potency [15] | caspase-3 activation [16] 0.0924% | outcome [17] | outcome [18] | outcome [19] | outcome [20]

Cc1ccc(Cl)cc1
inactive: Potency [1] > 92 µM | Potency [2] > 92 µM | Potency [3] > 92 µM | Potency [4] > 92 µM | Potency [5] > 92 µM | Potency [6] > 92 µM | outcome [7] | activity change, negative = cytotoxicity [8] 1.61% | Potency [9] | Potency [10] | Potency [11] | Potency [12] | Potency [13] | Potency [14] | Potency [15] | caspase-3 activation [16] 1.47% | outcome [17] | outcome [18] | outcome [19] | outcome [20]

O=C(O[C@@H](C(=O)O)[C@@H](OC(=O)c1ccccc1)C(=O)O)c1ccccc1
inactive: Potency [1] > 92 µM | Potency [2] > 92 µM | Potency [3] > 92 µM | Potency [4] > 92 µM | Potency [5] > 92 µM | Potency [6] > 92 µM | outcome [7] | activity change, negative = cytotoxicity [8] 4.68% | Potency [9] | Potency [10] | Potency [11] | Potency [12] | Potency [13] | Potency [14] | Potency [15] | caspase-3 activation [16] 1.56% | outcome [17] | outcome [18] | outcome [19] | outcome [20]

CC(C=O)Cc1ccc(C(C)(C)C)cc1 (configuration not stated)
inactive: Potency [1] > 92 µM | Potency [2] > 92 µM | Potency [3] > 92 µM | Potency [4] > 92 µM | Potency [5] > 92 µM | Potency [6] > 92 µM | outcome [7] | activity change, negative = cytotoxicity [8] -7.79% | Potency [9] | Potency [10] | Potency [11] | Potency [12] | Potency [13] | Potency [14] | Potency [15] | caspase-3 activation [16] 2.85% | outcome [17] | outcome [18]

CC(=O)C1(C)CC2=C(CCCC2(C)C)CC1C (configuration not stated)
inactive: Potency [1] > 92 µM | Potency [2] > 92 µM | Potency [3] > 92 µM | Potency [4] > 92 µM | Potency [5] > 92 µM | Potency [6] > 92 µM | outcome [7] | activity change, negative = cytotoxicity [8] -8.12% | Potency [9] | Potency [10] | Potency [11] | Potency [12] | Potency [13] | Potency [14] | Potency [15] | caspase-3 activation [16] -0.117% | outcome [17] | outcome [18] | outcome [19] | outcome [20]

NC(=S)NNC(N)=S
inactive: Potency [1] > 92 µM | Potency [2] > 92 µM | Potency [3] > 92 µM | Potency [4] > 92 µM | Potency [5] > 92 µM | Potency [6] > 92 µM | outcome [7] | activity change, negative = cytotoxicity [8] 4.33% | Potency [9] | Potency [10] | Potency [11] | Potency [12] | Potency [13] | Potency [14] | Potency [15] | caspase-3 activation [16] 0.7% | outcome [17] | outcome [18] | outcome [19]
